# Article PMC7862700, “An all-to-all approach to the identification of sequence-specific readers for epigenetic DNA modifications on cytosine”
# What was measured:
# Experiment in all cases: DAPPL (digital affinity profiling via proximity ligation, sequencing); 10 mM Tris-HCl pH 7.5, 50 mM NaCl, 1 mM DTT, 4% glycerol, room temperature, 30 min; GST-TFs on glutathione beads, 16-mer random dsDNA library, 0.1% formaldehyde crosslink after washing; high values mean tight binding
# Details in all cases: protein: recombinant; tags: N-terminal GST; dsDNA, one strand shown
# ERF = biological target: T1, ERF (Homo sapiens, UniProt P50548 1-548)
# T1 sequence: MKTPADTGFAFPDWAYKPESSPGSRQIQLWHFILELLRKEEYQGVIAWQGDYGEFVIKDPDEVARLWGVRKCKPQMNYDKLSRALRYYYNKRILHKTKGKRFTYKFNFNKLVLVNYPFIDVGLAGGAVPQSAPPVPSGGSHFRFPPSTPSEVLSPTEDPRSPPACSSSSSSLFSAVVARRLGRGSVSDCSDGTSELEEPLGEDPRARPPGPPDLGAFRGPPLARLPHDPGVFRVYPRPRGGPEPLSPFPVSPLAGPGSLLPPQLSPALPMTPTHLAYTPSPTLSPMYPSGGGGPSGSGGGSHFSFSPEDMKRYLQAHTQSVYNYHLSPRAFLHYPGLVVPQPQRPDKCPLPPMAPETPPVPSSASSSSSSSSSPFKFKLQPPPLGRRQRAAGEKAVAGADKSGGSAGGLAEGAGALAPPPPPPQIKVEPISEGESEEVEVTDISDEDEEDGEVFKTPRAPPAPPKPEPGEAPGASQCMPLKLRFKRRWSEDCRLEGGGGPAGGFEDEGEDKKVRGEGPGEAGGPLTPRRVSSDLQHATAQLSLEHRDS
# Procedure, shortened: (§1)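 Human transcription factors fused to GST were expressed in yeast, captured on glutathione beads, given DNA barcodes and pooled with a GST-only negative control. Pools were incubated with 200 nmole of a 16-mer random double-stranded DNA library in Tris/NaCl/DTT/glycerol buffer at room temperature for 30 min. They were then washed, crosslinked with 0.1% formaldehyde, proximity-ligated (BsaI/T4 ligase, 1 h, 37 °C), PCR-amplified and sequenced on an Illumina NextSeq500. Binding signal is each 6-mer's read frequency for a factor divided by its frequency for the GST control.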
# ETV3L = biological target: T2, ETV3L (Homo sapiens, UniProt Q6ZN32 1-361)
# T2 sequence: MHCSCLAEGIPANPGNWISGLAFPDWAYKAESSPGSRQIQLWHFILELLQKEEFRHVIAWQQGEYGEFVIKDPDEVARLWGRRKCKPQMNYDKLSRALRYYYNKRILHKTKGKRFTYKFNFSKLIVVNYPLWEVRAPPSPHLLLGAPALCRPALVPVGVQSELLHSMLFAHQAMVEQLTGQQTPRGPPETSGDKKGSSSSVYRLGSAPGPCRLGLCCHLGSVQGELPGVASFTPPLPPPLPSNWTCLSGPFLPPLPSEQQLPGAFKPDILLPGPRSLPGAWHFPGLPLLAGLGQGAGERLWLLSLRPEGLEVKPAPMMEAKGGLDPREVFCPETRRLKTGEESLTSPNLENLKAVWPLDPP
# Procedure, shortened: as §1
# ETS2 = biological target: T3, ETS2 (Homo sapiens, UniProt P15036 1-469)
# T3 sequence: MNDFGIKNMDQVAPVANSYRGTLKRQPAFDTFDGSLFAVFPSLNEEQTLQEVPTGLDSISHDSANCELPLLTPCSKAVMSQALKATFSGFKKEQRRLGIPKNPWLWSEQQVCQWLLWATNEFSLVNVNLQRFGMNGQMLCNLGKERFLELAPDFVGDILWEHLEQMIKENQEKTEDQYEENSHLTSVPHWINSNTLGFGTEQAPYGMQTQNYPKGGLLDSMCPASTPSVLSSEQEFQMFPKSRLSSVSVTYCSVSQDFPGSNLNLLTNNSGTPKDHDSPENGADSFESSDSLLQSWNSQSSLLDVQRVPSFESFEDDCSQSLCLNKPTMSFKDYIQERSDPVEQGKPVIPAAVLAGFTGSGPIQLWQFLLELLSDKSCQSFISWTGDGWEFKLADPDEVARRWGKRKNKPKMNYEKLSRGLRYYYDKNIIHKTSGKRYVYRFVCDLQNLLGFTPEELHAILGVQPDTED
# Procedure, shortened: as §1
# SPDEF = biological target: T4, SPDEF (Homo sapiens, UniProt O95238 1-335)
# T4 sequence: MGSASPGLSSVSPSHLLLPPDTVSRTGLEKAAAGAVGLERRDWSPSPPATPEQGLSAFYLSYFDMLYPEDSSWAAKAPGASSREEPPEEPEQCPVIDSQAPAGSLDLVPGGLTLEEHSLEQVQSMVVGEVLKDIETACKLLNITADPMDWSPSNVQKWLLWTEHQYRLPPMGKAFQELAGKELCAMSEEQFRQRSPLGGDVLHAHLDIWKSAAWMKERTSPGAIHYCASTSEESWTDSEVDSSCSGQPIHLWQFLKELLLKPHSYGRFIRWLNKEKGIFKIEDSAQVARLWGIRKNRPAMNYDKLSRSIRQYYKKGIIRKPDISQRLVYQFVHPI
# Procedure, shortened: as §1
# ETV7 = biological target: T5, ETV7 (Homo sapiens, UniProt Q9Y603 1-341)
# T5 sequence: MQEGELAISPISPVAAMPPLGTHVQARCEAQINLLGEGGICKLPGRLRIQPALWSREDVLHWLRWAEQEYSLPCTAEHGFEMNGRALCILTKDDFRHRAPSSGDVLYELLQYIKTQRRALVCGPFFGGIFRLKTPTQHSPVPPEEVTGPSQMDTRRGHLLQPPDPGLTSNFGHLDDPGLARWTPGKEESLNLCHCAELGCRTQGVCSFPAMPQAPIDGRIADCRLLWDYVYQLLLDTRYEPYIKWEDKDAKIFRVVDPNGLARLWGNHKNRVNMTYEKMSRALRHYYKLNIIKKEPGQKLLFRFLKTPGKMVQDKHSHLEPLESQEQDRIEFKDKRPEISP
# Procedure, shortened: as §1
# ELF5 = biological target: T6, ELF5 (Homo sapiens, UniProt Q9UKW6-2 1-255)
# T6 sequence: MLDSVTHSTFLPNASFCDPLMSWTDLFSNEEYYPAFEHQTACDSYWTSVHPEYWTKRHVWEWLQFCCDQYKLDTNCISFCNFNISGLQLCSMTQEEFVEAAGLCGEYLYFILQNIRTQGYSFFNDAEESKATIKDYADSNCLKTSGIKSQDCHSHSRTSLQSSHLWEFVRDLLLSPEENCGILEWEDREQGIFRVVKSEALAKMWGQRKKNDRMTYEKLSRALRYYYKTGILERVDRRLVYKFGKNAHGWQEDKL
# Procedure, shortened: as §1
# ETV3 = biological target: T7, ETV3 (Homo sapiens, UniProt P41162-2 1-143)
# T7 sequence: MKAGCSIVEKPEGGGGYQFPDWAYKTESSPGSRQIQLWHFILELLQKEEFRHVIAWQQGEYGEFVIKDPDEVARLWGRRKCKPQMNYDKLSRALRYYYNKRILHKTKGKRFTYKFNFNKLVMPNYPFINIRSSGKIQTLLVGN
# Procedure, shortened: as §1
# ETV6 = ETV6 (Homo sapiens, UniProt P41212 1-452)
# Chain of ETV6 (P41212 whole entry): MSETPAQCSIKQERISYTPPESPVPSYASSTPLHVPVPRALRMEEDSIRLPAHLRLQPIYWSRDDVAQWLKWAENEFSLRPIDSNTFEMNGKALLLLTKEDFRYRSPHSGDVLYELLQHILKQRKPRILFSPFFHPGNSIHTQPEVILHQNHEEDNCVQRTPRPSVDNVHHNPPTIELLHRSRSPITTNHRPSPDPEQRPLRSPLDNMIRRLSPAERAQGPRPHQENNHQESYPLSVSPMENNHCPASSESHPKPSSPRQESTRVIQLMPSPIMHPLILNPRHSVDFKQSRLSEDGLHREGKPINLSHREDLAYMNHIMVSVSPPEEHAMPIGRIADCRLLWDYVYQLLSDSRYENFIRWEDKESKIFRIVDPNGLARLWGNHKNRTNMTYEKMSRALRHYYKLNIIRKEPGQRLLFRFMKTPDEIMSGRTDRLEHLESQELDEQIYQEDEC
# Procedure, shortened: as §1
Sequence,binding signal (ERF),binding signal (ETV3L),binding signal (ETS2),binding signal (SPDEF),binding signal (ETV7),binding signal (ELF5),binding signal (ETV3),binding signal (ETV6)
CCTTAT,"1.41 fold enrichment (6-mer frequency, TF over GST control)","1.46 fold enrichment (6-mer frequency, TF over GST control)","1.41 fold enrichment (6-mer frequency, TF over GST control)","1.71 fold enrichment (6-mer frequency, TF over GST control)","1.49 fold enrichment (6-mer frequency, TF over GST control)","1.73 fold enrichment (6-mer frequency, TF over GST control)","1.39 fold enrichment (6-mer frequency, TF over GST control)","1.42 fold enrichment (6-mer frequency, TF over GST control)"
GTGCTC,"1.28 fold enrichment (6-mer frequency, TF over GST control)","1.19 fold enrichment (6-mer frequency, TF over GST control)","1.26 fold enrichment (6-mer frequency, TF over GST control)","1.05 fold enrichment (6-mer frequency, TF over GST control)","1.25 fold enrichment (6-mer frequency, TF over GST control)","1.22 fold enrichment (6-mer frequency, TF over GST control)","1.25 fold enrichment (6-mer frequency, TF over GST control)","1.32 fold enrichment (6-mer frequency, TF over GST control)"
ATATTT,"1.55 fold enrichment (6-mer frequency, TF over GST control)","1.4 fold enrichment (6-mer frequency, TF over GST control)","1.58 fold enrichment (6-mer frequency, TF over GST control)","1.54 fold enrichment (6-mer frequency, TF over GST control)","1.67 fold enrichment (6-mer frequency, TF over GST control)","1.65 fold enrichment (6-mer frequency, TF over GST control)","1.65 fold enrichment (6-mer frequency, TF over GST control)","1.57 fold enrichment (6-mer frequency, TF over GST control)"
CCGGTA,"1.4 fold enrichment (6-mer frequency, TF over GST control)","1.46 fold enrichment (6-mer frequency, TF over GST control)","1.54 fold enrichment (6-mer frequency, TF over GST control)","1.96 fold enrichment (6-mer frequency, TF over GST control)","1.35 fold enrichment (6-mer frequency, TF over GST control)","1.83 fold enrichment (6-mer frequency, TF over GST control)","1.68 fold enrichment (6-mer frequency, TF over GST control)","1.65 fold enrichment (6-mer frequency, TF over GST control)"
ACCCGG,"1.48 fold enrichment (6-mer frequency, TF over GST control)","1.69 fold enrichment (6-mer frequency, TF over GST control)","1.79 fold enrichment (6-mer frequency, TF over GST control)","2.23 fold enrichment (6-mer frequency, TF over GST control)","1.55 fold enrichment (6-mer frequency, TF over GST control)","1.91 fold enrichment (6-mer frequency, TF over GST control)","1.82 fold enrichment (6-mer frequency, TF over GST control)","1.7 fold enrichment (6-mer frequency, TF over GST control)"
CCGGCA,"1.28 fold enrichment (6-mer frequency, TF over GST control)","1.47 fold enrichment (6-mer frequency, TF over GST control)","1.43 fold enrichment (6-mer frequency, TF over GST control)","1.67 fold enrichment (6-mer frequency, TF over GST control)","1.27 fold enrichment (6-mer frequency, TF over GST control)","1.51 fold enrichment (6-mer frequency, TF over GST control)","1.45 fold enrichment (6-mer frequency, TF over GST control)","1.61 fold enrichment (6-mer frequency, TF over GST control)"
TACAAT,"1.31 fold enrichment (6-mer frequency, TF over GST control)","1.25 fold enrichment (6-mer frequency, TF over GST control)","1.34 fold enrichment (6-mer frequency, TF over GST control)","1.28 fold enrichment (6-mer frequency, TF over GST control)","1.24 fold enrichment (6-mer frequency, TF over GST control)","1.24 fold enrichment (6-mer frequency, TF over GST control)","1.28 fold enrichment (6-mer frequency, TF over GST control)","1.26 fold enrichment (6-mer frequency, TF over GST control)"
